From PubChem
CtBP-E1A blk – qHTS Assay for Inhibitors of the CtBP/E1A Interaction; AlphaScreen GST-E1A/His-CtBP binding, 1536-well; hits give low values; AID 651724, 2012; CtBP / adenovirus E1A interaction (AlphaScreen); activity change, % (concentration not given with the values); 0.49% of 340,000 active; in the data active = activity change below about -65%; inconclusive = mostly about -30% to -63%
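Steps: dispense buffer (Tris pH 8.0, NaCl 300 mM, TCEP 1 mM, BSA, Tween 20); add 5X protein mix (GST-E1A, His-CtBP, 125 nM each); pin 23 nL compound; 2 h at 37 °C, dark; add 5X beads (50 ug/mL); 1 h; read.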
DT40 TDP1 CPT – qHTS for Inhibitors of human tyrosyl-DNA phosphodiesterase 1 (TDP1): qHTS in cells in presence of CPT. chicken DT40 Tdp1-/-;hTDP1 cells + 20 nM CPT, ATP luminescence, 48 h. Potency, µM (series often up to 46.2 µM), most hits filed as inhibitors. 12% of 420,000 active. AID 686979, 2013; note: nearly all actives have a fitted effect of over 55% in size
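Chicken DT40 Tdp1-/- cells complemented with human TDP1, 400 cells/well, exposed to compounds plus 20 nM camptothecin for at least 48 h at 37 C; viability read as ATP content by CellTiter-Glo luminescence.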
DT40 TDP1 no CPT – qHTS for Inhibitors of human tyrosyl-DNA phosphodiesterase 1 (TDP1): qHTS in cells in absence of CPT | DT40 Tdp1-/- hTDP1 cells, no CPT, ATP luminescence, 48 h | Potency, µM (titrated, usually from 46.2 µM), most hits filed as inhibitors | 15% of 420,000 active; note: nearly all actives have a fitted effect of over 55% in size
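No-CPT arm: Tdp1-/-;hTDP1 DT40 cells (400/well) plus compounds, incubated ≥48 hr at 37 °C. Readout CellTiter-Glo luminescence.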
IL-1B inflam inh – qHTS for Inhibitors of Inflammasome Signaling: IL-1-beta AlphaLISA Primary Screen; THP-1 LPS/ATP IL-1B secretion, AlphaLISA, 16 h; hits give low values; activity change, % at 57.5 µM; 4.7% of 360,000 active; in the data active = activity change below about -50%; inconclusive = mostly about -30% to -49%
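Secreted IL-1B measured by AlphaLISA bead assay after 16 h compound exposure of THP-1 cells; compounds (final up to 57.5 uM) added 1 h before LPS (250 ng/mL) and ATP (1.25 mM) stimulation; lower signal means less secretion.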
TDP1 block – qHTS Assay for Inhibitors of Tyrosyl-DNA Phosphodiesterase (TDP1); Potency, µM (highest dose often 130 µM), usual class: inhibitors; Tyrosyl-DNA phosphodiesterase 1 (Homo sapiens), Q9NUW8; 0.28% of 350,000 active; recombinant TDP1, AlphaScreen DNA substrate cleavage; AID 485290, 2010; note: nearly all actives have a fitted effect of over 40% in size
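Signal: AlphaScreen proximity between streptavidin donor and anti-FITC acceptor beads on intact substrate. Reaction: Tdp1 1 nM, substrate 15 nM final, 5 min RT after 15 min compound preincubation.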
Six1-Eya2 inh – qHTS Assay for Inhibitors of the Six1/Eya2 Interaction; Homeobox protein SIX1 (Homo sapiens) + Protein phosphatase EYA2 (Homo sapiens), …; AlphaScreen GST-Six1/His-Eya2 binding, biochemical; hits give low values; activity change, % (no concentration beside the values); 0.56% of 360,000 active; in the data active = activity change below about -65%; inconclusive = mostly about -30% to -63%
Target sequence (O00167 whole entry, looked up): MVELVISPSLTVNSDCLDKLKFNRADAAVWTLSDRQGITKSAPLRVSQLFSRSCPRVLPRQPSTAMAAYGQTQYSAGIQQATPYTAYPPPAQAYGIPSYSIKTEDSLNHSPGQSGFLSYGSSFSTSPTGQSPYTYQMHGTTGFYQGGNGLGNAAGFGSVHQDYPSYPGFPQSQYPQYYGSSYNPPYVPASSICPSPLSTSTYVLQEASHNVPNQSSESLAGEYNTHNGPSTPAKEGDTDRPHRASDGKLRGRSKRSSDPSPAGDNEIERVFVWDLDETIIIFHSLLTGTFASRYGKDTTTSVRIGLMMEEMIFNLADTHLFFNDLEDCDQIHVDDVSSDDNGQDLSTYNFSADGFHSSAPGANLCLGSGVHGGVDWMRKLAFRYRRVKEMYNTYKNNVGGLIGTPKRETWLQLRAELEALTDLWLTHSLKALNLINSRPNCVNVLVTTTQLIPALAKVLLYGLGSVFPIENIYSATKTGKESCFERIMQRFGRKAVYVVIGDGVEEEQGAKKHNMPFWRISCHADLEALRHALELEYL
Target sequence (Q15475 whole entry, looked up): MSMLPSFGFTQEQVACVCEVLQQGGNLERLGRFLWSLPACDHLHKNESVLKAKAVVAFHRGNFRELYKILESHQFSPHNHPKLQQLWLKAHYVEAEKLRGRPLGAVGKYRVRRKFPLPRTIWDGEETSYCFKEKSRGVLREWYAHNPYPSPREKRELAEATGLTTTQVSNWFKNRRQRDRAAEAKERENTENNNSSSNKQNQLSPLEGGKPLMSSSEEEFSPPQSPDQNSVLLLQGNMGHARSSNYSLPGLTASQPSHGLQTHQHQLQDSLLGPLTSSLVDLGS
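AlphaScreen with GST-Six1 and His-Eya2 (5X mix: 250 nM and 500 nM), glutathione donor and nickel acceptor beads; buffer 50 mM Tris pH 8.0, 300 mM NaCl, 1 mM TCEP; 1 h at 37 C in the dark.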
Numbers stand for hits; n = inactive; u = inconclusive; x = no result shown; [ ] = another dose, or the depositor's remark. Rows were chosen to be rich in hits. Some 18% of all compounds tested hit in one or more screens of this group. Unless noted, calls come from the whole dose curve; as a rule, active = well fitted curve in the direction sought with a large enough effect; inconclusive = small, poorly fitted or top-dose-only effect, or another doubt; inactive = no such curve, though single readings can be large; an effect the other way counts as inactive or inconclusive.

SMILES	CtBP-E1A blk	DT40 TDP1 CPT	DT40 TDP1 no CPT	IL-1B inflam inh	TDP1 block	Six1-Eya2 inh
O=C(COc1ccc(Cl)cc1)NCc1ccccc1	x	n	n	n	n	n
CCOc1ccc(Nc2cc(C(=O)NCc3ccccc3Cl)c3ccccc3n2)cc1	x	10.3µM	u	x	n	x
O=C(CN1C(=O)/C(=C\c2ccccc2Br)Oc2ccccc21)NCCCN1CCOCC1	x	n	u	n	n	n
COc1ccccc1NC(=O)CN1C(=O)CSC(C)C1=O (centres undefined)	x	n	n	n	n	n
Cc1nc(-c2ccc(S(=O)(=O)N3CCN(c4cccc(Cl)c4)CC3)cc2)co1	x	u	u	x	n	x
Cc1ccc(Cl)cc1NC(=O)Nc1nnc(N(C)Cc2ccccc2)s1	x	21µM	23µM	x	n	x
COc1cc(-c2cc(C(=O)NCc3ccc(S(N)(=O)=O)cc3)c3ccccc3n2)cc(OC)c1OC	n	u	u	-61.8	n	n
CCOc1ccccc1/C=C/C(=O)c1ccc(Cl)cc1	n	u	16.4µM	n	n	n
COc1ccc(OC)c(N2C(=O)c3ccccc3C2c2nnnn2-c2ccc3c(c2)OCCO3)c1 (centres undefined)	n	u	u	n	x	n
O=C(O)C1CCCCC1C(=O)Nc1nc(-c2cccs2)cs1 (centres undefined)	n	n	n	n	n	n
Cc1cccn2c(=O)c3cc(C(=O)NCc4cccnc4)c(=N)n(CCCO)c3nc12	x	n	n	x	x	x
c1ccc2c(c1)Sc1cnccc1N2CC1CO1 (centres undefined)	n	4.1µM	10µM	n	x	n
CCOc1ccc(-n2c(-c3ccc(C)cc3)nc3c(cnn3-c3ccccc3)c2=O)cc1	x	n	u	x	n[12.3 µM]	x
Cc1cc(C)cc(-n2c(SCC(=O)Nc3ccccc3F)nc3c(oc4ccccc43)c2=O)c1	x	16µM	7.3µM	x	n	x
Cc1cc(C)nc(SCc2ccc(C(=O)N/N=C/c3ccccn3)cc2)n1	n	u	21µM	n	n	u
CC(C)CNC(=O)C1Nc2ccc(OC(F)(F)F)cc2C2C=CCC12 (centres undefined)	n	u	13µM	n	x	n
CCOC(=O)c1sc(-n2[nH]c(C)cc2=O)nc1C	n	n	n	n	n	n
COc1ccccc1OCC(O)Cn1c(=N)n(CCN2CCCCC2)c2ccccc21 (centres undefined)	n	u	16.4µM	-53.0	n	n
O=C(NCc1ccco1)c1csc2c1CCCCC2	n	u	u	n	n	n
CCN(CC)S(=O)(=O)c1cc(NC(=O)c2ccccc2OCc2c(C)noc2C)ccc1C	n	16µM	16µM	n	x	n
COc1cc(C#N)ccc1OCC(=O)NCCC1=CCCCC1	n	n	n	n	n	n
Cc1ccc(/C=C/c2onc(C)c2S(=O)(=O)N2CCC(C(=O)N3CCN(C)CC3)CC2)cc1	n	u	23µM	x	n	n
COc1cc(NC(=O)c2cc(-c3ccccc3)on2)cc(OC)c1OC	n	u	13µM	n	x	n
O=C(C(Cc1ccccc1)n1cccc1)N1CCN(c2ccccc2)CC1 (centres undefined)	n	23µM	26µM	n	n	n
COC(=O)[C@]12CCCCC=C1N(Cc1cccc3ccccc13)C(=O)[C@H](CC(=O)N1CCCC1)C2	n	u	21µM	n	x	n
SMILES	CtBP-E1A blk	DT40 TDP1 CPT	DT40 TDP1 no CPT	IL-1B inflam inh	TDP1 block	Six1-Eya2 inh
CCOC(=O)Cn1c(CN2CCc3ccccc3C2)nc2c1c(=O)n(C)c(=O)n2C	n	4.11µM	4.61µM	n	n	n
Cc1ccc(S(=O)(=O)N2CCOC2CNC(=O)C(=O)NCc2ccco2)cc1 (centres undefined)	n	n	n	n	n	n
O=S1(=O)N[C@@H](Cc2ccccc2)COc2cc(N3CCSCC3)ccc21	n	n	n	n	x	n
O=C1NC(c2ccccc2)Nc2c1sc(=S)n2-c1ccccc1 (centres undefined)	x	n	6.5µM	n	n	n
COc1cc(OC)c(OC)cc1/C=N/NC(=O)c1cc(-c2cccn2C)n[nH]1	n	n	n	n	n	n
CCCCOCCCNc1ncnc2c1[nH]c1ccccc12	n	2.06µM	2.31µM	-94.8	n	n
Cc1cc(NC(=O)CCN2C(=O)/C(=C/c3ccccc3F)SC2=S)no1	x	x	x	x	n	x
Cc1ccc(S(=O)(=O)/N=C(\N)Nc2nc(C)c3ccccc3n2)cc1	n	n	n	n	n	n
CC(C)(C)c1ccc(-n2ncc3c2CCCC3NC(=O)c2cnccn2)cc1 (centres undefined)	n	u	9.2µM	-82	n	n
O=C(Nc1ccc(F)cc1Cl)n1ncc2cc(Cl)ccc21	x	u	u	x	n	x
O=C(Nc1ccc2c(c1)OCCO2)C1c2ccccc2OCC(=O)N1Cc1ccco1 (centres undefined)	n	n	n	n	x	n
CCOC(=O)C1CCN(c2ncnc3c2c(-c2ccccc2)cn3-c2ccccc2)CC1	n	u	23.1µM	n	n	n
Cc1ccc(Cl)cc1NC(=O)c1nnn(Cc2ccccc2)c1N	x	u	u	x	n	x
COc1ccccc1Nc1nnc(SCC(=O)NC2CCCC2)s1	n	n	n	n	n	n
Cc1cc(C)nc(SCc2ccc(Br)cc2)n1	n	n	n	n	x	n
O=C(/C(=C/c1ccc(Cl)cc1)c1nc2ccccc2[nH]1)c1cccs1	n	2.9µM	4.1µM	-112	n	n
CC12CC3CC(C)(C1)CC(C(=O)NCc1ccncc1)(C3)C2	n	n	n	n	x	n
CC(=O)c1cccc(OCC(=O)N(C)CC(=O)NCc2ccco2)c1	n	u	n	n	7.1µM	u
O=C(CC1SC(=O)N(Cc2ccccc2)C1=O)Nc1nccs1 (centres undefined)	n	n	n	n	n	n
COc1ccc(CCNC(=O)c2ccc3c(c2)N(Cc2c(F)cccc2Cl)C(=O)CS3)cc1OC	x	8.2µM	9.2µM	x	n	x
Cc1cc(=O)[nH]c(N/N=C/c2ccc(-c3ccc(F)cc3)o2)n1	-82	9.2µM	13µM	n	x	-85
O=C(Nc1ccc(-c2nnc(-c3ccco3)o2)cc1)C(c1ccccc1)c1ccccc1	n	9.2µM	8.2µM	n	n	n
CCOC(=O)c1ccc(NC(=O)C2CCN(S(=O)(=O)CC)CC2)cc1	n	n	n	n	n	n
O=c1c2ccccc2[nH]c2ccccc12	n	8.2µM	16µM	n	n	n
CCCN(CC(=O)Nc1ccccc1OC)C(=O)c1ccc2[nH]c3c(c2c1)CC(C)CC3 (centres undefined)	n	u	u	-59.2	n	n
N#Cc1c(NC(=S)NC(=O)c2ccccc2)sc2c1CCC2	n	18µM	u	n	n	n
